Bioassay records (PubChem BioAssay)
Hits are enriched below; roughly 3.8% of the tested compounds scored in any of these assays.
HT1080 IDH1KD tx = HT-1080 IDH1 knockdown cell toxicity (counter line); HT-1080 IDH1 knockdown viability, ATP luminescence, 48 h; Potency, µM (top dose mostly 46.1 µM), inactives show at the highest dose activity, negative = toxicity, most hits filed as cytotoxic; 360,000 compounds, 2% hits; AID 686971;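 further: 0% = DMSO wells and -100% = cell-free medium wells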
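IDH1KD HT-1080 cells, 750/well, RPMI + 5% FBS; compound pinned after 2 h settling; 48 h, 37 °C; CellTiter-Glo luminescence; % activity normalised to DMSO and no-cell wells; curves fitted, classed by r2 and efficacy.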
ATXN2 expr inh = inhibitors of ATXN2 expression; AID 1745845; HEK-293 ATXN2-luciferase reporter, luminescence, 24 h; Potency, µM (doses to about 57 µM), without a hit: at the top dose activity change, negative = inhibition, most hits filed as inhibitors; 360,000 compounds, 0.72% hits; further: on the % scale 0 is the no-effect control and ±100 the full control effect; nearly all actives have a fitted effect of over 55% in size
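qHTS (up to 57 uM final) was run with 24 h compound exposure of reporter cells at 37 °C. Each well was multiplexed: SteadyGlo luminescence measured ATXN2-luciferase expression after a fluorogenic Gly-Phe-AFC viability readout (25 uM final).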
TGFb SMAD3 inh = TGF-b pathway inhibition | HepG2 CAGA-GFP TGF-b/SMAD3 reporter, GFP fluorescence, 18 h; TGF-beta stimulated, 500 pg/mL final | Potency, µM (highest dose often 46.1 µM), for inactives: at the highest dose activity, negative = inhibition, hits mostly inhibitors | 410,000 compounds, 1.2% hits | AID 588855; further: on the % scale 0 is the no-effect control and ±100 the full control effect; nearly all actives have a fitted effect of over 65% in size
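Inhibition was scored as loss of TGF-beta-induced (500 pg/mL final, 18 hours, 37 degrees C) GFP in HEPG2 cells carrying a CAGA-GFP reporter, in DMEM with 1% FBS. Well GFP was summed per cell; Activity was normalised to unstimulated and stimulated DMSO wells, then concentration-response fitting.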
HT1080NT lethal = kills 2HG-producing HT-1080-NT fibrosarcoma cells | HT-1080-NT fibrosarcoma viability, CellTiter-Glo ATP luminescence, 48 h | Potency, µM (titrated, usually from 46.1 µM), inactives show at the highest dose activity, negative = less viability, hits mostly cytotoxic | 360,000 compounds, 1.6% hits | AID 686970;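 further: NT is the 2HG producing partner of a matched IDH1 knockdown line; 0% = DMSO-treated cells and -100% = media-only wells without cells; nearly all actives have a fitted effect of over 55% in size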
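Toxicity toward the 2HG-producing NT line was scored as %Activity, normalised to DMSO and no-cell wells, from CellTiter-Glo luminescence after 48 hours' treatment.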
HepG2 tox = counter-screen for TGF-b inhibitors: cytotoxicity in HepG2 cells | Potency, µM (titrated, usually from 46.1 µM), for inactives: top-dose activity change, negative = cytotoxicity, actives largely listed as cytotoxic | HepG2 CAGA-GFP viability, ATP luminescence, 18 h | AID 588856 | 410,000 compounds, 0.76% hits
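HepG2 CAGA-GFP cells (1000/well, DMEM with 1% FBS) received compound, then TGF-beta at 500 pg/mL final, and were incubated 18 hours at 37 degrees C. Viability was read by CellTiter-Glo luminescence. Media-only wells were set as complete cell-killing and DMSO as no toxicity.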
S2 tox = reduces viability in counter-screen for ATXN expression inhibitors; S2 cells (HEK-293 line with an ATXN2-luciferase reporter) viability, CellTiter-Fluor protease fluorescence, 24 h; Potency, µM (series often up to 56.7 µM), most hits filed as cytotoxic; 400,000 compounds, 0.49% hits; further: nearly all actives have a fitted effect of over 40% in size
* marks the source's active call; other numbers are inactive results. The call rests on the fitted dose curve; in most records, active means well fitted curve in the direction sought with a large enough effect; inconclusive means small, poorly fitted or top-dose-only effect, or another doubt; inactive means no such curve, though single readings can be large; an effect the other way counts as inactive or inconclusive. Potency means the concentration at half of the fitted maximal effect.

What do the screens show for `Cc1ccc([N+](=O)[O-])cc1N=Nc1c(-c2ccc([N+](=O)[O-])cc2)[nH]n(C(N)=S)c1=O`?
HT1080 IDH1KD tx: inconclusive; ATXN2 expr inh: inconclusive; TGFb SMAD3 inh: 2.82µM*; HT1080NT lethal: inconclusive; HepG2 tox: -34.2%; S2 tox: inconclusive

Results for CS(=O)(=O)c1ncc(Cl)c(C(=O)Nc2ccc(OC(F)F)cc2)n1 ?
HT1080 IDH1KD tx: 13µM*; ATXN2 expr inh: inconclusive; TGFb SMAD3 inh: inconclusive; HT1080NT lethal: inconclusive; HepG2 tox: -96.0%; S2 tox: inconclusive

Results for O=C(N/N=C/c1cc(Br)ccc1O)C(=O)Nc1ccccc1OC(F)(F)C(F)F ?
HT1080 IDH1KD tx: 0.891µM*; ATXN2 expr inh: 3.16µM*; TGFb SMAD3 inh: inconclusive; HT1080NT lethal: 1.41µM*; HepG2 tox: -35.0%; S2 tox: inactive

How did CC(=O)O[C@H]1C(=O)[C@@]2(C)C([C@H](OC(=O)c3ccccc3)[C@]3(O)C[C@H](OC(=O)[C@H](O)[C@@H](NC(=O)c4ccccc4)c4ccccc4)C(C)=C1C3(C)C)[C@]1(OC(C)=O)CO[C@@H]1C[C@H]2O (stereo not given in full) do in these assays?
HT1080 IDH1KD tx: 0.184µM*; ATXN2 expr inh: -24.6%; TGFb SMAD3 inh: inconclusive; HT1080NT lethal: inconclusive; HepG2 tox: 0.2%; S2 tox: inconclusive

What do the screens show for `O=C(N/N=C/c1ccccc1)C(=O)N/N=C/c1ccccc1`?
HT1080 IDH1KD tx: 11.4%; ATXN2 expr inh: 0.0%; TGFb SMAD3 inh: 4.5%; HT1080NT lethal: 14.1%; HepG2 tox: 9.1%; S2 tox: inactive

What do the screens show for `Cc1ccc2nc(-c3cccc(Cl)c3)c(Cc3ccccc3)n2c1`?
HT1080 IDH1KD tx: -9.9%; ATXN2 expr inh: inconclusive; HT1080NT lethal: 3.3%; S2 tox: inconclusive

Results for C/C=C/COC(=O)c1[nH]c2c(c1C)C(=O)CC(c1ccc(N(C)C)cc1)C2 (stereo not given) ?
HT1080 IDH1KD tx: -26.8%; ATXN2 expr inh: -24.3%; TGFb SMAD3 inh: -6.8%; HT1080NT lethal: -17.8%; HepG2 tox: -22.8%; S2 tox: inconclusive

What do the screens show for `O=C(Nc1ccccc1)N1CCc2c([nH]c3ccccc23)C1C(F)(F)F` (stereo not given)?
HT1080 IDH1KD tx: -14.0%; ATXN2 expr inh: -12.4%; TGFb SMAD3 inh: inconclusive; HT1080NT lethal: inconclusive; HepG2 tox: -33.7%; S2 tox: inactive

How did C=CCC[C@@H](Cc1ccc(F)cc1)C(=O)OC[C@@H](Cc1c[nH]c2ccccc12)NC(=O)[C@@H](CC=C)CC(=O)NCCO do in these assays?
HT1080 IDH1KD tx: -29.0%; ATXN2 expr inh: inconclusive; TGFb SMAD3 inh: inconclusive; HT1080NT lethal: -27.6%; HepG2 tox: -71.5%; S2 tox: 31.6µM*

What do the screens show for `COc1ccccc1C(=O)Nc1c(C(=O)N(CCN(C)C)Cc2ccco2)oc2ccccc12`?
HT1080 IDH1KD tx: inconclusive; ATXN2 expr inh: -23.8%; TGFb SMAD3 inh: inconclusive; HT1080NT lethal: -3.0%; HepG2 tox: -102.6%; S2 tox: inactive

What do the screens show for `O=C(N/N=C/c1ccccc1)c1n[nH]c2c1CCCC2`?
HT1080 IDH1KD tx: inconclusive; ATXN2 expr inh: inconclusive; TGFb SMAD3 inh: -34.1%; HT1080NT lethal: inconclusive; HepG2 tox: -15.1%; S2 tox: inactive

How did O=C1NC[C@H](Cc2ccccc2)N(C[C@H]2CCCN2C[C@H](Cc2ccccc2)N2C[C@H](Cc3ccccc3)N(CCc3ccccc3)C(=O)C2=O)C1=O do in these assays?
HT1080 IDH1KD tx: inconclusive; ATXN2 expr inh: inconclusive; TGFb SMAD3 inh: inconclusive; HT1080NT lethal: inconclusive; HepG2 tox: -34.4%; S2 tox: 17.8µM*

What do the screens show for `Cc1ccc(Cc2c(-c3ccc(Cl)cc3)nc3c(C)cc(Br)cn23)cc1`?
HT1080 IDH1KD tx: 16.4µM*; ATXN2 expr inh: -17.8%; TGFb SMAD3 inh: inconclusive; HT1080NT lethal: inconclusive; HepG2 tox: -29.6%; S2 tox: inactive

What do the screens show for `Cc1ccc(C(O)c2ccncc2)cc1` (stereo not given)?
HT1080 IDH1KD tx: -9.0%; ATXN2 expr inh: -8.0%; TGFb SMAD3 inh: 11.7%; HT1080NT lethal: 3.3%; HepG2 tox: -13.6%; S2 tox: inactive

What do the screens show for `CSc1ccc(/C=C/C(=O)Nc2ccccc2)cc1`?
HT1080 IDH1KD tx: inconclusive; ATXN2 expr inh: -1.5%; TGFb SMAD3 inh: 15.6%; HT1080NT lethal: inconclusive; HepG2 tox: -41.2%; S2 tox: inactive

What do the screens show for `O=[N+]([O-])c1cc(-c2ccccc2)cc([N+](=O)[O-])c1O`?
HT1080 IDH1KD tx: inconclusive; ATXN2 expr inh: -14.2%; TGFb SMAD3 inh: inconclusive; HT1080NT lethal: 18.4µM*; HepG2 tox: -20.6%; S2 tox: inactive

What do the screens show for `CC1CCc2c(sc3nnn(CC(=O)Nc4ccccc4Cl)c(=O)c23)C1` (stereo not given)?
ATXN2 expr inh: -33.6%; TGFb SMAD3 inh: -6.3%; HepG2 tox: -6.5%; S2 tox: inconclusive

Results for c1ccc(-c2nc(SCC3CCCCO3)n[nH]2)cc1 (stereo not given) ?
TGFb SMAD3 inh: -7.7%; HepG2 tox: -4.6%

Results for O=C1CCNc2cc3ccccc3cc21 ?
HT1080 IDH1KD tx: 16.4µM*; ATXN2 expr inh: -19.3%; TGFb SMAD3 inh: inconclusive; HT1080NT lethal: -20.7%; HepG2 tox: -42.1%; S2 tox: inactive

How did O=C(CSc1nc(=O)[nH]c2c1CCCC2)Nc1ccccc1C(F)(F)F do in these assays?
TGFb SMAD3 inh: 18.8%; HepG2 tox: -1.9%

What do the screens show for `O=C(Nc1ccccc1)Nc1ccc2ncoc2c1`?
HT1080 IDH1KD tx: -0.3%; ATXN2 expr inh: 43.7%; TGFb SMAD3 inh: 1.2%; HT1080NT lethal: 1.9%; HepG2 tox: 0.251µM*

How did Cc1c([N+](=O)[O-])cnc(Sc2ccccc2)c1[N+](=O)[O-] do in these assays?
HT1080 IDH1KD tx: inconclusive; TGFb SMAD3 inh: 12.6µM*; HT1080NT lethal: inconclusive; HepG2 tox: 20µM*; S2 tox: 14.1µM*

How did Cc1cccc(-c2[nH]c(C(C)(C)C)nc2-c2ccc3c(c2)OCO3)n1 do in these assays?
ATXN2 expr inh: 15.3µM*

How did CCOC(=O)c1cocc1C(=O)O do in these assays?
HT1080 IDH1KD tx: -6.4%; ATXN2 expr inh: -6.2%; TGFb SMAD3 inh: inconclusive; HT1080NT lethal: -0.2%; HepG2 tox: 1.58µM*; S2 tox: inactive

Results for COc1ccc(O)c(CN2CCCN(c3nc(C)c4cc(C)c(C)cc4n3)CC2)c1 ?
S2 tox: inactive

Results for C/C=C(\C)C(=O)NCCN1Cc2ccccc2OC(c2ccccc2OC)C1 (stereo not given) ?
S2 tox: inactive

How did COc1ccccc1/C=C/C(=O)c1cc(Br)ccc1OC(=O)c1ccco1 do in these assays?
HT1080 IDH1KD tx: 20.6µM*; ATXN2 expr inh: inconclusive; TGFb SMAD3 inh: inconclusive; HT1080NT lethal: 18.4µM*; HepG2 tox: -88.4%; S2 tox: inconclusive
